PubChem BioAssay AID1159580 (chemical genetic matrix, 2015)
Screen size: about 5,500 compounds; about 2,000 (36%) were called active. Another 18% or so got no clear call; they are omitted. Rule as the data show it: active = normalized growth mostly below about 0.91 (no sharp cut-off); inconclusive = no clear call, values can overlap the other calls; inactive = mostly above about 0.92. The list shows a part of the results.

Test: chemical genetic growth profiling, strain panel (AID 1159580);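 also: tested at 20 µM; growth read once vehicle control cultures reached saturation at 30 °C; 1 = growth at the plate median or of vehicle wells; lower values mean less growth of the strain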
Conditions: growth OD

Measured: normalized growth

CN(C)CC/C=C1\c2ccccc2Sc2ccc(Cl)cc21
active: S. cerevisiae deletion strains, locus YJR066W, strain TOR1, active compounds read low 0.815 | S. cerevisiae deletion strains, locus YKL160W, strain elf1, active compounds read low 0.867 | S. cerevisiae deletion strains, locus YLR027C, strain aat2, active compounds read low 0.881 | S. cerevisiae deletion strains, locus YLR039C, strain RIC1, active compounds read low 1.5 [resistant] | S. cerevisiae deletion strains, locus YLR258W, strain gsy2, active compounds read low 0.894 | S. cerevisiae deletion strains, locus YLR262C, strain YPT6, active compounds read low 1.62 [resistant] | S. cerevisiae deletion strains, locus YLR342W, strain FKS1 (second series), active compounds read low 0.667 | S. cerevisiae deletion strains, locus YLR342W, strain FKS1, active compounds read low 0.724 | S. cerevisiae deletion strains, locus YLR370C, strain arc18, active compounds read low 0.749 | S. cerevisiae deletion strains, locus YLR418C, strain cdc73, active compounds read low 0.661 | S. cerevisiae deletion strains, locus YMR058W, strain fet3, active compounds read low 0.775 | S. cerevisiae deletion strains, locus YMR231W, strain pep5, active compounds read low 0.0779 | S. cerevisiae deletion strains, locus YNL209W, strain ssb2, active compounds read low 0.665 | S. cerevisiae deletion strains, locus YOL006C, strain TOP1, active compounds read low 0.42 | S. cerevisiae deletion strains, locus YOR070C, strain gyp1, active compounds read low 0.804 | S. cerevisiae deletion strains, locus YOR083W, strain WHI5, active compounds read low 0.735 | S. cerevisiae deletion strains, locus YOR106W, strain vam3, active compounds read low 0.393 | S. cerevisiae deletion strains, locus YOR270C, strain vph1, active compounds read low 0.41 | S. cerevisiae deletion strains, locus YOR290C, strain snf2, active compounds read low 0.818 | S. cerevisiae deletion strains, locus YPL051W, strain arl3, active compounds read low 0.76 | S. cerevisiae deletion strains, locus YPL078C, strain atp4, active compounds read low 0.835 | S. cerevisiae deletion strains, locus YPL106C, strain sse1, active compounds read low 0.802 | S. cerevisiae deletion strains, locus YPR163C, strain tif3, active compounds read low 0.827
inactive: S. cerevisiae deletion strains, locus YJR043C, strain POL32, active compounds read low 1.03 | S. cerevisiae deletion strains, locus YJR075W, strain HOC1, active compounds read low 0.884 | S. cerevisiae deletion strains, locus YKL009W, strain mrt4, active compounds read low 0.989 | S. cerevisiae deletion strains, locus YKL068W, active compounds read low 1.01 | S. cerevisiae deletion strains, locus YKL085W, strain MDH1 (second series), active compounds read low 1.03 | S. cerevisiae deletion strains, locus YKL085W, strain MDH1, active compounds read low 1.03 | S. cerevisiae deletion strains, locus YKL190W, strain CNB1, active compounds read low 0.982 | S. cerevisiae deletion strains, locus YKR026C, strain gcn3, active compounds read low 0.992 | S. cerevisiae deletion strains, locus YKR091W, strain srl3, active compounds read low 0.987 | S. cerevisiae deletion strains, locus YLL001W, strain dnm1, active compounds read low 0.904 | S. cerevisiae deletion strains, locus YLL026W, active compounds read low 0.981 | S. cerevisiae deletion strains, locus YLL041C, strain sdh2, active compounds read low 0.993 | S. cerevisiae deletion strains, locus YLR058C, strain SHM2, active compounds read low 0.933 | S. cerevisiae deletion strains, locus YLR102C, strain apc9, active compounds read low 1.02 | S. cerevisiae deletion strains, locus YLR113W, strain HOG1, active compounds read low 0.915 | S. cerevisiae deletion strains, locus YLR221C, strain rsa3, active compounds read low 0.947 | S. cerevisiae deletion strains, locus YLR262C, strain YPT6 (second series), active compounds read low 1.1 | S. cerevisiae deletion strains, locus YLR268W, strain sec22, active compounds read low 1.01 | S. cerevisiae deletion strains, locus YLR320W, strain mms22, active compounds read low 0.951 | S. cerevisiae deletion strains, locus YLR330W, strain CHS5, active compounds read low 0.999 | S. cerevisiae deletion strains, locus YLR357W, strain rsc2, active compounds read low 0.935 | S. cerevisiae deletion strains, locus YLR371W, strain rom2, active compounds read low 1.01 | S. cerevisiae deletion strains, locus YLR384C, strain iki3, active compounds read low 0.987 | S. cerevisiae deletion strains, locus YML016C, strain PPZ1, active compounds read low 0.994 | S. cerevisiae deletion strains, locus YML032C, strain rad52, active compounds read low 0.947 | S. cerevisiae deletion strains, locus YML120C, strain ndi1, active compounds read low 0.998 | S. cerevisiae deletion strains, locus YML124C, strain tub3, active compounds read low 1.02 | S. cerevisiae deletion strains, locus YMR078C, strain ctf18, active compounds read low 1.02 | S. cerevisiae deletion strains, locus YMR125W, strain sto1, active compounds read low 0.923 | S. cerevisiae deletion strains, locus YMR129W, active compounds read low 1 | S. cerevisiae deletion strains, locus YMR205C, strain PFK2, active compounds read low 0.921 | S. cerevisiae deletion strains, locus YMR223W, strain ubp8, active compounds read low 0.935 | S. cerevisiae deletion strains, locus YMR307W, strain GAS1, active compounds read low 0.903 | S. cerevisiae deletion strains, locus YNL067W, strain RPL9B, active compounds read low 0.929 | S. cerevisiae deletion strains, locus YNL071W, strain lat1, active compounds read low 0.934 | S. cerevisiae deletion strains, locus YNL183C, strain NPR1, active compounds read low 0.872 | S. cerevisiae deletion strains, locus YNL233W, strain BNI4, active compounds read low 0.891 | S. cerevisiae deletion strains, locus YNL248C, strain rpa49, active compounds read low 0.917 | S. cerevisiae deletion strains, locus YNL250W, strain rad50, active compounds read low 1.03 | S. cerevisiae deletion strains, locus YNL271C, strain bni1, active compounds read low 1.01 | S. cerevisiae deletion strains, locus YNL298W, strain CLA4, active compounds read low 1 | S. cerevisiae deletion strains, locus YNL307C, strain MCK1, active compounds read low 0.999 | S. cerevisiae deletion strains, locus YNL322C, strain KRE1 (second series), active compounds read low 1.03 | S. cerevisiae deletion strains, locus YNR049C, strain mso1, active compounds read low 0.996 | S. cerevisiae deletion strains, locus YNR052C, strain pop2, active compounds read low 0.964 | S. cerevisiae deletion strains, locus YOL012C, strain htz1 1.87 | S. cerevisiae deletion strains, locus YOL147C, strain pex11, active compounds read low 1.02 | S. cerevisiae deletion strains, locus YOR001W, strain rrp6, active compounds read low 0.935 | S. cerevisiae deletion strains, locus YOR061W, strain CKA2, active compounds read low 0.941 | S. cerevisiae deletion strains, locus YOR069W, strain VPS5, active compounds read low 1 | S. cerevisiae deletion strains, locus YOR080W, strain dia2, active compounds read low 0.975 | S. cerevisiae deletion strains, locus YOR136W, strain idh2, active compounds read low 1.02 | S. cerevisiae deletion strains, locus YOR144C, strain elg1, active compounds read low 1.01 | S. cerevisiae deletion strains, locus YOR184W, strain ser1, active compounds read low 1.06 | S. cerevisiae deletion strains, locus YOR231W, strain MKK1, active compounds read low 0.869 | S. cerevisiae deletion strains, locus YOR265W, strain rbl2, active compounds read low 0.974 | S. cerevisiae deletion strains, locus YOR316C, strain cot1, active compounds read low 1.02 | S. cerevisiae deletion strains, locus YPL240C, strain hsp82, active compounds read low 0.981 | S. cerevisiae deletion strains, locus YPL241C, strain CIN2, active compounds read low 1.01 | S. cerevisiae deletion strains, locus YPL256C, strain CLN2, active compounds read low 0.95 | S. cerevisiae deletion strains, locus YPR119W, strain clb2, active compounds read low 1.03 | S. cerevisiae deletion strains, locus YPR141C, strain kar3, active compounds read low 1.02 | S. cerevisiae deletion strains, locus YPR167C, strain met16, active compounds read low 1.01 | S. cerevisiae deletion strains, strain wtn01, active compounds read low 0.937 | S. cerevisiae strains, strain wild type, active compounds read low 0.956
